Source: PubChem BioAssay
Shown are actives, neighbours in structure and some others; about 5.7% of the full set was active somewhere.
Nrf2 inh – inhibitors of Nrf2 signaling. A549 ARE-Fluc reporter, luciferase luminescence, 18-24 h. Potency, µM (top dose mostly 46 µM), without a hit: at the top dose activity change, negative = inhibition, usual class: inhibitors. 360,000 tested, 2.1% active. AID 504444; also: potency is read from the fitted curve at half-maximal effect; nearly all actives have a fitted effect of over 60% in size
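A549 ARE_Fluc cells, 5000/well, 5% FBS OPTI-MEM; compounds in dose-response, 18-24 h at 37 °C/5% CO2; CellTiter-Fluor viability read (Ex 405/Em 525), then BugLite luciferase luminescence = Nrf2 activity.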
A549 viability – counter-screen for Nrf2 inhibitors: cytotoxicity in A549 cells; A549 ARE-Fluc cells, CellTiter-Fluor viability, 18-24 h; Potency, µM (doses to about 46 µM), without a hit: at the top dose activity change, negative = cytotoxicity, actives largely listed as inhibitors; 390,000 tested, 0.16% active; also: potency is read from the fitted curve at half-maximal effect
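Cytotoxicity counterscreen: CellTiter-Fluor fluorescence was measured in A549 ARE_Fluc cells after 18-24 h of compound exposure in a concentration series. The subsequent BugLite luminescent read reports ARE-luciferase activity.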
PI4K2A inh – blocks human PI4K2A kinase activity; Q9BTU6; purified PI4K2A, ADP-Glo luminescence, 1 h; active compounds read low; activity change, negative = inhibition, % at 76.9 µM; 420,000 tested, 0.13% active; in the data active = activity change below about -50%; inconclusive = mostly about -30% to -49%;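 also: -100% = wells without enzyme as full effect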
Target sequence (Q9BTU6 whole entry, looked up): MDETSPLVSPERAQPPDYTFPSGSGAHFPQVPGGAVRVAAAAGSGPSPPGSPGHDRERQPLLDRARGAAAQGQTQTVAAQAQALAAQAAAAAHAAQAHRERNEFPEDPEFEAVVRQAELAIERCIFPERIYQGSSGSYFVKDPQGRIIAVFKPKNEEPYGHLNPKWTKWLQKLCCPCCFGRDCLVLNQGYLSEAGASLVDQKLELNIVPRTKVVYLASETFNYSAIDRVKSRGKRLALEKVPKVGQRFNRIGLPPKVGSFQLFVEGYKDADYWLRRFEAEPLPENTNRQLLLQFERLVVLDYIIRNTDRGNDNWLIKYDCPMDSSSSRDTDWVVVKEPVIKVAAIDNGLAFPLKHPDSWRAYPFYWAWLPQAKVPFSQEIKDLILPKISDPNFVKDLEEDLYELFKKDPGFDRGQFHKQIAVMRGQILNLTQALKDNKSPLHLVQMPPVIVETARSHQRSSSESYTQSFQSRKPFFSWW
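PI4K2A activity was measured by ADP-Glo luminescence: enzyme (4 ug/mL stock) and phosphatidylinositol (1.2 mM stock) in Tris pH 7.5/MgCl2/EGTA/Triton X-100 buffer were reacted with ATP (300 microM stock) for one hour at ambient temperature.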
KB-3-1 tox – kills parental KB-3-1 adenocarcinoma cells; KB-3-1 viability, CellTiter-Glo ATP luminescence, 72 h; Potency, µM (titrated, usually from 46.1 µM), actives largely listed as cytotoxic; 400,000 tested, 1.4% active; also: potency is read from the fitted curve at half-maximal effect; nearly all actives have a fitted effect of over 60% in size
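Using CellTiter-Glo luminescence, growth of non-resistant KB-3-1 adenocarcinoma cells is assessed 72 h after pin-tool compound addition at 37 °C. Normalized responses across the concentration series yield fitted curves.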
Giardia kill – kills Giardia lamblia; Giardia lamblia trophozoite viability; AID 540267; activity change, % at 7.66 µM, hits read low; 340,000 tested, 0.15% active; in the data active = activity change below about -80%; inconclusive = between about -30% and that limit;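 also: parasites exposed to compound for two days anaerobically before the ATP read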
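Viability, read as ATP luminescence: trophozoites at 100 cells/well, compound added, 48 hrs anaerobic at 37 deg C, then 15-30 min room-temperature development before reading.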
KB-V1 cytotox – KB-V1 MDR subline cytotoxicity; KB-V1 MDR cells viability, CellTiter-Glo, 72 h; Potency, µM (doses to about 46.1 µM), most hits filed as cytotoxic; 400,000 tested, 3.4% active; also: potency is read from the fitted curve at half-maximal effect; nearly all actives have a fitted effect of over 60% in size
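In this primary screen, KB-V1 cells overexpressing P-gp are incubated with library compounds (lowest to highest concentration) for 72 h at 37 degrees C before a luminescent ATP viability read.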
* hit, by the source's call; i = inactive; ? = inconclusive; . = not tested or not shown; ! = not confirmed by another sample. Unless noted, calls follow the shape of the dose curve; as a rule, active = well fitted curve in the direction sought with a large enough effect; inconclusive = small, poorly fitted or top-dose-only effect, or another doubt; inactive = no such curve, though single readings can be large; an effect the other way counts as inactive or inconclusive. Unless noted, % is scaled to controls: 0 for no effect and ±100 for the full control effect.

SMILES	Nrf2 inh	A549 viability	PI4K2A inh	KB-3-1 tox	Giardia kill	KB-V1 cytotox
CN1CCN(c2ccc3c(c2)Oc2ccccc2CN(Cc2cn(Cc4cccc(C(F)(F)F)c4)nn2)S3(=O)=O)CC1	.	.	4.1	.	.	.
CC1CCN(c2ccc(C(=O)O)cc2NS(=O)(=O)c2ccccc2[N+](=O)[O-])CC1	.	.	-5.9	.	.	.
O=C(Cc1ccccc1)Nc1cccc([N+](=O)[O-])c1	10.8%	-2.1%	-2.5	i	9.2	i
COc1ccc(-n2c(=O)[nH]c3cc(C(=O)NCCc4ccccc4)ccc3c2=O)cc1OC	13µM*!	-12.7%	9.2	i	0.2	i
COc1ccc(-n2nnnc2-c2cnc3cc4c(cc3c2C)OCO4)cc1	?	11.9%	2.8	i	-12.1	9.2µM*
O=c1c2[nH]c3ccsc3c2cnn1Cc1ccccc1F	2.7%	9.0%	.	.	.	.
c1ccc2c(c1)oc1c(NCCN3CCOCC3)ncnc12	7.7%	5.1%	-13.1	i	-1.6	23.1µM*
O=C(Nc1nnc([C@H]2C[C@H](O)[C@@H](CO)O2)s1)Nc1ccccc1F	.	.	-2.0	i	.	i
CCN(C(=O)CSc1nnc(-c2cccnc2)n1Cc1ccco1)c1ccccc1C	.	.	-2.1	.	.	.
COc1cc(OC)c2c(c1)C(=O)OC2c1cc(OC)c(OC)cc1C (centres undefined)	-12.2%	-2.2%	.	i	-6.0	i
O=C(O)CCC(=O)Nc1ccc(-c2nc3ccc(C(=O)c4ccccc4)cc3[nH]2)cc1	6.3%	-6.8%	2.2	i	6.2	i
CCOC(=O)Nc1c(C(=O)OC)[nH]c2cc(OC)ccc12	-13.5%	-18.5%	1.6	20.6µM*	7.0	23.1µM*
CC(=O)c1ccccc1OCc1ccc(S(=O)(=O)Cc2ccccc2)cc1	20.6µM*	-5.3%	-2.8	?	-1.9	i
Cn1nc(-c2ccc(OCC(=O)Nc3cccc(C(F)(F)F)c3)cc2)c2ccccc2c1=O	25.9µM*	?	2.6	i	.	i
Cc1cc2oc(=O)cc(CN3CCN(S(=O)(=O)c4ccc5c(c4)OCCO5)CC3)c2cc1C	?	?	3.6	i	-16.3	i
O=C(Cc1ccc(N2CCNC2=O)cc1)N1CCCC(Nc2cccc(F)c2)C1 (centres undefined)	5.7%	0.1%	-14.3	4.11µM*	-29.9	?
Oc1ccc(NCc2ccccc2OCc2ccccc2)cc1	0.3%	-13.3%	?	i	4.8	i
CCCc1n[nH]c2c1/C(=N/O)CC(c1ccccc1)C2 (centres undefined)	?	2.3%	0.2	25.9µM*	21.2	?
COc1ccccc1-c1cc(C(=O)Nc2c(C)nn(Cc3ccc(Cl)cc3)c2C)no1	18.4µM*	?	0.0	?	.	i
CC(C)S(=O)(=O)c1oc(-c2cccs2)nc1S(=O)(=O)c1ccc(F)cc1	18.4µM*	?	40.8	.	.	.
CC[C@@H](C(=O)[C@@H](C)[C@@H](O)[C@H](C)CCc1ccc(C)c(O)c1C(=O)O)[C@H]1O[C@](CC)([C@H]2CC[C@](O)(CC)[C@H](C)O2)C[C@@H]1C	5.17µM*	6.51µM*	2.1	?	-10.8	?
O=C(CSc1nc2ccccc2nc1N1CCOCC1)NCc1ccc(Cl)cc1Cl	.	.	-3.9	.	.	.
COc1cccc(/C=N/Nc2ncnc(Cl)c2N)c1O	-25.0%	-10.4%	-4.7	?	-1.9	?
Cc1c(C(=O)Nc2ccc(OC(F)(F)F)cc2)sc2nc3n(c(=O)c12)CCC3	10.3µM*	-16.7%	-4.2	?	5.9	i
COC(=O)[C@H](CC(C)C)N(CCCc1cn(CC2CCCCC2)nn1)S(=O)(=O)c1ccc(F)cc1Br	.	.	0.7	.	.	.
SMILES	Nrf2 inh	A549 viability	PI4K2A inh	KB-3-1 tox	Giardia kill	KB-V1 cytotox
CCOC(=O)/C=C/c1ccc2c(c1)S(=O)(=O)N(C1CCCC1)[C@H]2CC(=O)OCC	.	.	.	i	.	?
COC(=O)C1CN(CCc2ccccc2)CCS(=O)(=O)N1Cc1ccccc1F (centres undefined)	.	.	0.9	.	.	.
Cn1c(SCC(=O)N2CCN(c3ccccc3)CC2)nnc1-c1ccncc1	.	2.8%	-3.0	i	22.8	i
CCOc1ccccc1CNc1ncnc2c1nc1n2CCCC1	-25.8%	-4.0%	0.0	.	.	.
CCOC(=O)c1ccc2c(c1)n(CC)c(/C=C/N(C)c1ccccc1)[n+]2CC	3.26µM*	?	1.1	i	-8.0	i
N#C/C(=C\c1ccc(Oc2ccc(C(F)(F)F)cc2[N+](=O)[O-])cc1)c1nc2ccccc2[nH]1	16.4µM*	?	16.6	i	4.9	i
O=C(N/N=C/c1ccc(F)cc1)c1sccc1OCc1ccc(F)cc1	?	-18.9%	0.9	?	2.6	7.31µM*
CCc1nc(C)cn1S(=O)(=O)c1cc(Br)ccc1OC	23.1µM*	?	1.3	i	-1.0	16.4µM*
Cc1nc2ccccn2c1C(=O)CSc1ccc(Cl)cc1Cl	-7.5%	-9.2%	4.0	i	0.2	?
COc1cc(CN2CCc3ccccc3C2)cc([N+](=O)[O-])c1O	1.5%	-10.1%	-3.3	i	3.4	i
Cc1ccc2nc(CN3CCN(S(=O)(=O)c4ccc(F)cc4)CC3)oc2c1	.	5.0%	2.1	i	.	i
CCC(=O)N1Cc2cc(C(=O)Nc3nccs3)nc(-c3cccc(-c4ccccc4OC)c3)c2[C@@H]1CCO	.	.	0.6	i	.	23.1µM*
COc1cc2c(=O)c(C(=O)c3ccc(C)c(C)c3)cn(Cc3ccccc3F)c2cc1OC	?	20.6µM*	-1.7	?	.	?
Cc1ccnc2ccc(N)cc12	.	.	.	i	.	i
Cn1cnnc1Sc1ccc(/C=C/C(=O)c2ccc(O)cc2)cc1[N+](=O)[O-]	18.4µM*	?	-5.1	?	-3.9	i
O=C(Nc1ccccc1)c1ccc(-n2nncc2-c2ccccc2)cc1	?	-0.8%	.	i	-25.8	i
CN1C(=O)C2C3c4ccccc4C(c4ccccc43)[C@@H]2C1=O (some centres undefined)	1.3%	-2.1%	-0.6	i	-20.2	i
CSc1cc(-c2ccccc2)n(Cc2ccccc2Cl)c(=O)c1C#N	-21.2%	?	3.5	4.61µM*	-27.0	?
